ADAM17 inh – inhibits human ADAM17; 0.83% of 370,000 active; inhibition, % at 6.95 µM; recombinant ADAM17, EDANS/DABCYL FRET peptide cleavage; P78536; AID 720648;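 active = inhibition above the mean of compounds lying between control limits plus 3 SD, set per campaign, cut at about 8.5% in these data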;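 also: 0% = DMSO-only wells as the low control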
Target sequence (P78536 215-824 limits assumed): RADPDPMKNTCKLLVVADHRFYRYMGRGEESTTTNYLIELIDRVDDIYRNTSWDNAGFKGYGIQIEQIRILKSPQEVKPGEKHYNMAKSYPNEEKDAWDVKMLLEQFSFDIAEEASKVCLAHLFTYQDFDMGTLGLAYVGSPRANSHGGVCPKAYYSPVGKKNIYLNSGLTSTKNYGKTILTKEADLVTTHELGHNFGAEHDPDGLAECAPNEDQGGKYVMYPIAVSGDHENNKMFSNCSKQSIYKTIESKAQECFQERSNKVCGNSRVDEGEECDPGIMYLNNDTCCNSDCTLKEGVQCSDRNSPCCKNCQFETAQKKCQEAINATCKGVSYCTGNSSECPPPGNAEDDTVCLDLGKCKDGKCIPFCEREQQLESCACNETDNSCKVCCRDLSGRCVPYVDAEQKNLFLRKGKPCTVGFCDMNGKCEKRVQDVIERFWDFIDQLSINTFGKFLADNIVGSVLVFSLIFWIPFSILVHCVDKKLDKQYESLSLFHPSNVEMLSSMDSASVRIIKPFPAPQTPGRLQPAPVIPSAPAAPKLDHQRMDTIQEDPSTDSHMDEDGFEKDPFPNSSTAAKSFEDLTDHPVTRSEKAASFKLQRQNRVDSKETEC
CendR NRP1 mod – alters CendR peptide binding to human NRP-1; 0.85% of 360,000 active; FAM-RPARPAR peptide binding to NRP-1, fluorescence polarization; inhibition, % at 25 µM;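 active = inhibition or corrected inhibition above about 18%, plus a signal ratio from 0.5 to 1.5, limit read from the data, passing the limit was not always enough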
KLK7 zymogen act – activators of human kallikrein-7 zymogen | purified proKLK7, EDANS-DABCYL substrate fluorescence; 100% is mature enzyme control, 0% vehicle | activation, % at 7 µM | 0.9% of 370,000 active;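 active = activation above the mean of all tested compounds plus 3 SD, computed per campaign excluding outliers beyond control limits, cut at about 13% in these data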
ADAM10 inh – inhibitors of human ADAM10. O14672. recombinant ADAM10, EDANS/DABCYL FRET peptide cleavage, 3 h. inhibition, % at 7 µM. 0.62% of 370,000 active;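 active = inhibition above a per-campaign cutoff equal to the mean of compounds falling between control-based bounds plus 3 SD, cut at about 20% in these data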;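 also: 0% = DMSO wells while the 100% control is not disclosed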
HGIII-sPLA2 inh – Blocks human group III sPLA2 activity. 0.56% of 370,000 active. Q9NZ20. QFRET BODIPY PC-A2 liposome hydrolysis, fluorescence. inhibition, % at 12.2 µM. AID 743126;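 active = inhibition above mean plus 3 SD of compounds lying within the high and low control bounds, cut at about 19% in these data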;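 also: 0% = median of test compound wells and 100% = no enzyme DMSO wells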
ADAM10 ctr – inhibits human ADAM10 in ADAM17 exosite counter-screen | shares compounds with ADAM17 inh | recombinant ADAM10, EDANS/DABCYL FRET peptide cleavage, 3 h | inhibition, % at 6.95 µM | 47% of 2,900 active;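 active = mean inhibition over the triplicate runs exceeds the activity threshold set in the earlier primary screen, cut at about 20% in these data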;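 also: 0% = DMSO wells and 100% = marimastat wells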
ADAM17 confirm – human ADAM17 inhibition, confirmation. inhibition, % at 6.95 µM. recombinant ADAM17, EDANS/DABCYL QFRET peptide cleavage. AID 743257. shares compounds with ADAM17 inh. 65% of 2,900 active;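 active = mean inhibition across replicates above the hit cutoff set in the primary screen, cut at about 8.5% in these data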;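 also: 0% = DMSO wells and 100% = marimastat wells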
Starred values were filed as active, the others as inactive. The list is not random: actives were taken first. Their share in the collection is about 3.4%.

Results for COC(=O)c1cccc(N(C(=O)CNC(=O)c2ccco2)C(C(=O)NC2CCCC2)c2ccco2)c1 (centres undefined) ?
ADAM17 inh: 8.8*; CendR NRP1 mod: -0.7; KLK7 zymogen act: -0.3; ADAM10 inh: 3.0; HGIII-sPLA2 inh: 1.5; ADAM10 ctr: -2.7; ADAM17 confirm: 2.1

How did Cc1cc(O)c(-c2cc(C(=O)Nc3ccc(S(=O)(=O)N4CCOCC4)cc3)[nH]n2)cc1C do in these assays?
ADAM17 inh: 2.2; CendR NRP1 mod: -9.2; KLK7 zymogen act: 0.1; ADAM10 inh: 5.9; HGIII-sPLA2 inh: -52.7

What do the screens show for `CC(C)C[C@H]1COc2cc(Br)ccc2S(=O)(=O)N1Cc1cn(CCC2OCCO2)nn1`?
ADAM17 inh: 3.1; KLK7 zymogen act: -0.2; ADAM10 inh: 1.7; HGIII-sPLA2 inh: -2.3

What do the screens show for `Cc1cc2cc(CN(CCCO)S(=O)(=O)c3cccc4nsnc34)c(=O)[nH]c2cc1C`?
ADAM17 inh: 10.2*; CendR NRP1 mod: -2.6; KLK7 zymogen act: -0.1; ADAM10 inh: 13.1; HGIII-sPLA2 inh: -20.6; ADAM10 ctr: -1.9; ADAM17 confirm: 5.2

What do the screens show for `COC(=O)c1ccccc1NC(=O)CSc1nc(Nc2ccccc2)nc(N2CCOCC2)n1`?
ADAM17 inh: 8.7*; CendR NRP1 mod: 1.3; KLK7 zymogen act: -0.4; ADAM10 inh: 17.8; HGIII-sPLA2 inh: -14.9; ADAM10 ctr: 16.3; ADAM17 confirm: 9.1*

What do the screens show for `CC(C)N1Cc2nnn(Cc3ccccc3)c2-c2cc(F)ccc2S1(=O)=O`?
ADAM17 inh: -0.4; KLK7 zymogen act: -0.4; ADAM10 inh: 6.1; HGIII-sPLA2 inh: -0.9

How did CN(CC(O)CON=C1c2ccccc2-c2ccccc21)S(=O)(=O)c1ccc(Br)cc1 (centres undefined) do in these assays?
ADAM17 inh: 8.8*; CendR NRP1 mod: -10.0; KLK7 zymogen act: -3.5; ADAM10 inh: 17.5; HGIII-sPLA2 inh: -38.5; ADAM10 ctr: 23.0*; ADAM17 confirm: 14.2*

What do the screens show for `COc1ccc(N2CCN(C(=O)C3CCN(S(=O)(=O)c4c(C)noc4/C=C/N(C)C)CC3)CC2)cc1`?
ADAM17 inh: 10.5*; CendR NRP1 mod: 6.0; KLK7 zymogen act: -0.1; ADAM10 inh: 18.4; HGIII-sPLA2 inh: 4.8; ADAM10 ctr: 0.5; ADAM17 confirm: 1.4

Results for Clc1ccc(OCc2nc(-c3ccccn3)n[nH]2)cc1 ?
ADAM17 inh: 9.4*; CendR NRP1 mod: -14.6; KLK7 zymogen act: -0.1; ADAM10 inh: 7.0; HGIII-sPLA2 inh: -0.7; ADAM10 ctr: 5.4; ADAM17 confirm: 4.3

How did O=C(OCCN1CCCC12CCC(c1ccccc1)CC2)c1ccccc1 (centres undefined) do in these assays?
ADAM17 inh: -1.2; KLK7 zymogen act: 0.3; ADAM10 inh: 1.9; HGIII-sPLA2 inh: 2.0

How did CCCSc1nsc(NC(=O)CCC)n1 do in these assays?
ADAM17 inh: 9.2*; CendR NRP1 mod: 11.8; KLK7 zymogen act: 2.9; ADAM10 inh: 9.8; HGIII-sPLA2 inh: -8.4; ADAM10 ctr: 4.3; ADAM17 confirm: 3.1

Results for CCOc1ccc(C2CC(c3ccc(F)cc3)Nc3nc(N)nn32)cc1 (centres undefined) ?
ADAM17 inh: 0.1; CendR NRP1 mod: -6.0; KLK7 zymogen act: 0.0; ADAM10 inh: -6.7; HGIII-sPLA2 inh: 3.0

Results for COc1ccc(S[C@]2(C(=O)N3CCCC3)CC(=O)N(c3ccc4c(ccn4C)c3)[C@@H]2c2ccc(OC)cc2)cc1 ?
ADAM17 inh: 3.9; KLK7 zymogen act: -0.1; ADAM10 inh: 1.8; HGIII-sPLA2 inh: -5.2

What do the screens show for `O=C(/C=C/c1ccc2c(c1)OCO2)c1ccc(O)cc1O`?
ADAM17 inh: 9.3*; CendR NRP1 mod: -14.6; KLK7 zymogen act: -0.7; ADAM10 inh: 0.6; HGIII-sPLA2 inh: -25.9; ADAM10 ctr: 7.5; ADAM17 confirm: 5.5

What do the screens show for `COc1ccc2c(C(F)(F)F)cc(=O)oc2c1C`?
ADAM17 inh: 9.8*; CendR NRP1 mod: 8.0; KLK7 zymogen act: -0.6; ADAM10 inh: 13.0; HGIII-sPLA2 inh: 8.9; ADAM10 ctr: 17.1; ADAM17 confirm: 7.9

How did CNC(=S)N1N=C(c2ccc(Br)cc2)CC1c1ccc(Br)cc1 (centres undefined) do in these assays?
ADAM17 inh: 11.5*; CendR NRP1 mod: 10.5; KLK7 zymogen act: -1.3; ADAM10 inh: 14.5; HGIII-sPLA2 inh: 1.8; ADAM10 ctr: 27.4*; ADAM17 confirm: 17.3*

How did CN(Cc1ccccc1)C(=O)c1cccc(NC(=O)Cc2ccc(NC(=O)C3CCCN(C(=O)c4ccccc4)C3)cc2)c1 (centres undefined) do in these assays?
ADAM17 inh: 10.7*; CendR NRP1 mod: -1.1; KLK7 zymogen act: 0.9; ADAM10 inh: 9.6; HGIII-sPLA2 inh: -23.1; ADAM10 ctr: -7.1; ADAM17 confirm: -2.5

Results for CN(c1ccc(C(=O)Nc2ccc3c(c2)OCCO3)cc1)S(C)(=O)=O ?
ADAM17 inh: 9.4*; CendR NRP1 mod: 2.4; KLK7 zymogen act: -0.3; ADAM10 inh: 9.9; HGIII-sPLA2 inh: -5.2; ADAM10 ctr: 0.6; ADAM17 confirm: 1.9

How did Cc1ccc(S(=O)(=O)N2C[C@H]3C(=O)C[C@@H](c4ccccc4)N(S(=O)(=O)c4ccc(C)cc4)[C@H]3C[C@H]2c2cccc3ccccc23)cc1 do in these assays?
ADAM17 inh: 11.0*; CendR NRP1 mod: -7.1; KLK7 zymogen act: 0.2; ADAM10 inh: 6.6; HGIII-sPLA2 inh: -4.0; ADAM10 ctr: 17.9; ADAM17 confirm: 13.5*

What do the screens show for `COCCN1C(=O)C2=C(C1=O)C1N(C)c3ccccc3[C@@]13C[C@@H](CO)N(C(C)=O)C3=N2` (some centres undefined)?
ADAM17 inh: -5.0; KLK7 zymogen act: -0.7; ADAM10 inh: -6.7; HGIII-sPLA2 inh: 6.9

What do the screens show for `O=C(NCC1CCCO1)c1ccc(-c2cccc(C(F)(F)F)c2)o1` (centres undefined)?
ADAM17 inh: -2.2; CendR NRP1 mod: 0.4; KLK7 zymogen act: -0.2; ADAM10 inh: -16.9; HGIII-sPLA2 inh: 2.9

How did O=C(Nc1ccc2[nH]c(=S)sc2c1)c1ccccc1 do in these assays?
ADAM17 inh: -1.1; CendR NRP1 mod: 4.5; KLK7 zymogen act: -0.3; ADAM10 inh: 5.4; HGIII-sPLA2 inh: 14.7

What do the screens show for `C#CCN(C[C@H]1[C@H](OC(=O)Nc2cccs2)[C@H](OC(=O)Nc2cccs2)CN(C(=O)OC(C)C)N1C(=O)OC(C)C)S(=O)(=O)c1ccc(C)cc1`?
ADAM17 inh: 12.1*; KLK7 zymogen act: -0.5; ADAM10 inh: 9.7; HGIII-sPLA2 inh: -10.2; ADAM10 ctr: 33.4*; ADAM17 confirm: 19.1*
